Source: PubChem BioAssay (NCI)
Compounds without any hit were thinned out: in the full panel of roughly 83,000, 20% have a hit.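 Negative percent growth values reflect cell death: -40 means 40% of the cells present at the start died, and -100 means all died.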 Unmarked numbers belong to inactive results. Activity calls are given as the source filed them. Rule for the calls: active = growth percent below 10; inactive = the rest.

Legend:
Test in all cases: NCI-60 one-dose screen, 48 h (100 = growth as untreated, 0 = no growth, -100 = all killed)
[1] = test system: HCT-15 colon; details: 10 µM
[2] = test system: HT29 colon; details: 10 µM
[3] = test system: SNB-19 CNS; details: 10 µM
[4] = test system: U251 CNS; details: 10 µM
[5] = test system: PC-3 prostate; details: 10 µM
[6] = test system: SK-MEL-5 melanoma; details: 10 µM
[7] = test system: UACC-62 melanoma
[8] = test system: LOX IMVI melanoma; details: 10 µM
[9] = test system: SK-MEL-28 melanoma; details: 10 µM
[10] = test system: SNB-75 CNS; details: 10 µM

Row | SMILES | growth [1] | growth [2] | growth [3] | growth [4] | growth [5] | growth [6] | growth ([7]; 10 µM unless noted) | growth [8] | growth [9] | growth ([7]; 10 µM) | growth ([7]; 100 µM) | growth [10]
1 | [O-][N+](=Nc1cccc(Cl)c1)c1cccc(Cl)c1 | 78.1% | 106% | 100% | 84.1% | 96.4% | 95.9% | 87.5% | 97.4% | 113% |  |  | 
2 | CC(C)=NNC(N)=S | 73.5% | 40.5% | 94.4% | 88.2% | 77.9% | 90.2% | 91% | 69.7% | 94.1% |  |  | 
3 | Cc1cc(N)ccc1-c1ccc(N)cc1C | 97.6% | 102% | 107% | 110% | 73.8% | 99.7% | 104% | 88.2% | 104% |  |  | 
4 | C=C1CC/C=C(\C)C(=O)C[C@@H]2[C@@H]1CC2(C)C | 99% | 112% | 95.7% | 100% | 92.6% | 106% |  | 89.7% | 104% | 101% | -99.1% (active) | 
5 | Cc1ccc(N)cc1[N+](=O)[O-] | 106% | 123% | 113% | 98.8% | 95.8% | 111% | 105% | 101% |  |  |  | 
6 | O=C(Nc1cccc(NC(=O)Nc2cc(C(F)(F)F)ccc2Cl)c1)Nc1cc(C(F)(F)F)ccc1Cl | 20.3% | 12.4% | 36.2% | -17.2% (active) | 1.7% (active) | 29.4% | 19.5% | 10.2% | 34.4% |  |  | 
7 | CC(=O)NC(N)=S | 109% | 97.7% | 101% | 105% | 92.6% | 107% | 109% | 102% |  |  |  | 
8 | O=C1C[C@H](c2ccccc2)[C@H](c2ccccc2)C1 | 102% | 105% | 96.1% | 103% | 79.4% | 104% | 90.2% | 102% | 109% |  |  | 
9 | COc1ccc(C2OC(N)=C(O)C2=O)cc1OC (stereo unspecified) | 101% | 108% |  | 111% | 97.2% |  | 93.7% | 102% | 105% |  |  | 101%
10 | CCNCCCCNCCCCNCCCCNCCCCNCC | 99.1% | 72.1% | 81.1% | 95.5% | 84.6% | 73.8% | 72.8% | 75.3% |  |  |  | 
11 | CC(=O)Oc1ccc(Br)cc1C(=O)O | 102% | 107% | 95% | 105% | 92.2% | 104% | 98.6% | 94.6% | 124% |  |  | 
12 | N#CCc1ccc([N+](=O)[O-])cc1 | 105% | 104% | 96.6% | 98.5% | 95.8% | 101% | 92.8% | 100% | 106% |  |  | 
13 | COc1ccc(C2(O)CCCCC2)cc1 | 112% | 106% | 102% | 100% | 89.7% | 98.6% | 94.7% | 96.1% | 120% |  |  | 
14 | CC(C)=C(NC(=O)c1ccccc1)C(=O)O | 104% | 99.6% |  | 114% | 87.8% | 99% |  | 101% | 108% |  |  | 108%
15 | NC(=O)c1ccc(N=C(N)N=C(N)N)cc1 | 95.7% | 105% | 110% | 101% | 93.1% | 93.6% | 105% | 100% | 111% |  |  | 
16 | O=C1OC[C@H]2[C@H](c3ccc(O)c(O)c3)c3cc(O)c(O)cc3C[C@H]12 | 116% | 115% | 120% | 116% | 46.7% | 102% | 111% | 113% | 117% |  |  | 
17 | Nc1nc(N)c2cc(S(=O)(=O)c3cccc(C(F)(F)F)c3)ccc2n1 | 33.2% | 22.9% | 43.6% | 32.2% | 39.6% | 28.3% | 32.5% | 28.6% | 69.9% |  |  | 

Row | SMILES | growth [1] | growth [2] | growth [3] | growth [4] | growth [5] | growth [6] | growth ([7]; 10 µM unless noted) | growth [8] | growth [9] | growth ([7]; 10 µM) | growth ([7]; 100 µM) | growth [10]
18 | CCOC(=O)c1[nH]c(C)c(C(=O)O)c1C | 109% | 105% | 109% | 107% | 88.9% | 108% | 107% | 106% |  |  |  | 
19 | O=C(O)c1cc([N+](=O)[O-])ccc1Cl | 100% | 84.3% | 99.4% | 106% | 88.8% | 100% | 95.6% | 99.5% |  |  |  | 
20 | O=C(Cc1nc2ccc([N+](=O)[O-])cc2nc1CC(=O)c1ccccc1)c1ccccc1 | 35.2% | 75.3% |  | 49.2% | 59.4% |  | 53.2% | 3.86% (active) | 64.7% |  |  | 65.2%
21 | Cc1cc(=O)cc(C)n1-c1ccccc1 | 104% | 101% | 99.8% | 101% | 93.6% | 106% | 99% | 98.9% | 104% |  |  | 
22 | c1ccc(/C(=N\N=C(/c2ccccc2)c2cccs2)c2cccs2)cc1 | 92.4% | 95.4% |  | 103% | 99.8% | 101% |  | 88.4% | 108% |  |  | 89%
23 | Nc1ccc(N=Nc2ccc(O)cc2)c(N)n1 | 64.5% | 103% | 98.1% | 76.6% | 60.7% | 73.3% | 41% | 79.4% | 89.2% |  |  | 
24 | C#CCSc1nnnn1-c1ccc(Br)c(C)c1 | 95.4% | 89.7% | 86.4% | 81.8% | 99.7% | 88.3% | 65.6% | 97.4% | 124% |  |  | 
25 | CCOc1ccc(I)cc1 | 103% | 106% | 104% | 103% | 88.4% | 118% | 95.2% | 100% | 107% |  |  | 
26 | CC(=O)Nc1cccc(NC(C)=O)n1 | 103% | 110% |  | 102% |  | 105% | 97.5% | 103% | 108% |  |  | 106%
27 | Cc1ccc(C(=O)c2ccccc2)c(C)c1 | 105% | 101% | 111% | 110% | 98.3% | 107% | 102% | 93.7% | 109% |  |  | 
28 | CCOC(=O)C(=O)C=P(c1ccccc1)(c1ccccc1)c1ccccc1 | 102% | 106% | 109% | 107% | 96.4% | 102% | 107% | 92.8% | 110% |  |  | 
29 | CCOC(=O)/C(C#N)=C/c1cccc(C)c1 | 108% | 99% | 94.8% | 98.2% |  | 101% | 92% | 94.8% | 109% |  |  | 
30 | O=C(c1ccc(O)cc1)c1ccc(O)cc1 | 99.6% | 106% | 111% | 94.1% | 103% | 99.3% | 110% | 97.4% | 110% |  |  | 
31 | O=C(N/N=C/c1ccccc1O)Nc1nn[nH]n1 | 91.1% | 104% | 97.4% | 104% | 95.6% | 99.3% |  | 96.4% | 111% |  |  | 
32 | Oc1ccc(N=Nc2ccc(Br)cc2)c(O)c1 | 21.2% | 93.5% | 38.5% | 16.8% | 17% | 11.1% | 39.4% | 51.9% | 51.2% |  |  | 
33 | O=C(O)C(Cc1ccccc1)C(=O)O | 103% | 123% | 106% | 108% | 94% | 89.6% | 101% | 100% | 113% |  |  | 
